Bead autofluor: counter-screen for toxin protease inhibitors: compound fluorescence; AID 624483; compound autofluorescence counterscreen, microsphere flow cytometry; hits give high values; fluorescence intensity (test concentration not listed); hit rate 3.1% among 360,000; in the data active means fluorescence intensity above about 16000; inconclusive means no clear call, values can overlap the other calls
BoNT-A LC inh2: BoNT/A light chain protease inhibitors, primary screen, biochemical, flow cytometry, MLPCN library. inhibition, % at 10 µM. multiplex microsphere protease substrate cleavage. Botulinum neurotoxin type A light chain protease (Clostridium botulinum A str. ATCC 3502). hit rate 0.17% among 360,000
Anthrax LF inh2: Bacillus anthracis LF protease inhibitors, primary screen, biochemical, multiplex microsphere, MLPCN library. Lethal factor (Bacillus anthracis), P15917. multiplex microsphere protease cleavage assay. inhibition, % at 10 µM. hit rate 0.12% among 360,000. AID 588501, 2011
Target sequence (P15917 whole entry, looked up): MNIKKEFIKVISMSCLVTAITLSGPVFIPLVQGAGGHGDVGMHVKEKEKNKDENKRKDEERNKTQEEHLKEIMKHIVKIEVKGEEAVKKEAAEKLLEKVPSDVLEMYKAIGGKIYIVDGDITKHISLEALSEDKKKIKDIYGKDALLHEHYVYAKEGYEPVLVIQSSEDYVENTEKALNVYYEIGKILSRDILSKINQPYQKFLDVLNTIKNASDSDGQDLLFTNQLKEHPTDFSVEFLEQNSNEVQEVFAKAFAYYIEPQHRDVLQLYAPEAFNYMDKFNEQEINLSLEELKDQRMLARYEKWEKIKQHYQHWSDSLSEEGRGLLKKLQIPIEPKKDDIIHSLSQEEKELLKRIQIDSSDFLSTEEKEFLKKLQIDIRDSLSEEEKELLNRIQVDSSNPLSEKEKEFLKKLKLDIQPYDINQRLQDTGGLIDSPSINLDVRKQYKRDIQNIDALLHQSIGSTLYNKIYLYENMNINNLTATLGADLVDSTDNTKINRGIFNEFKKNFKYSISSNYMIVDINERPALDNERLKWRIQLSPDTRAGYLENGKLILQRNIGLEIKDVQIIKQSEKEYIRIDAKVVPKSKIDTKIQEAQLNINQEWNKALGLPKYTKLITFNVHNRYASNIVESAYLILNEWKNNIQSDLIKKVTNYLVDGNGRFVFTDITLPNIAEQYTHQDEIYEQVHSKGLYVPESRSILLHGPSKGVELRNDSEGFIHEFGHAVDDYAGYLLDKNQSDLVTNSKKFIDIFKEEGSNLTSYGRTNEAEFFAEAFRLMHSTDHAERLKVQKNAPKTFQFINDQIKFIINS
BoNT-F LC inh: BoNT/F light chain protease inhibitors, primary screen, biochemical, flow cytometry, MLPCN library; Botulinum neurotoxin type F light chain protease (Clostridium botulinum); Multiplex microsphere protease cleavage assay; inhibition, % at 10 µM; hit rate 0.22% among 360,000; AID 588497, 2011; in the data active means inhibition above about 35%, passing the limit was not always enough; inconclusive means no clear call, values can overlap the other calls
SSB-PriA inh: inhibitors of Klebsiella pneumoniae PriA binding to SSB C-terminal tail, primary screen, biochemical, AlphaScreen | PriA–SSB C-terminal tail interaction (Klebsiella pneumoniae) | AlphaScreen SSBct-PriA binding, biotinylated peptide | inhibition, % at 33 µM | hit rate 0.6% among 430,000; in the data active means inhibition mostly above about 37%, no sharp cut-off; inactive means mostly below about 20%
MazEF act: activators of E. coli MazEF toxin-antitoxin RNase, primary screen, biochemical, fluorescence, uHTS. activation, % at 20 µM. AID 504720, 2011. hit rate 0.32% among 350,000. FAM/BHQ RNA-DNA oligo cleavage fluorescence, 5 h; in the data active means activation above about 50%
A number is an active result; . = inactive; ? = inconclusive; / = no result shown. Sampled rows, rich in hits. Any-hit rate of the full collection: about 3.3%. Unless noted, no stated cut-off is given here; in the data, active means inhibition above about 30%; inconclusive means no clear call, values can overlap the other calls; inactive means below that.

SMILES | Bead autofluor | BoNT-A LC inh2 | Anthrax LF inh2 | BoNT-F LC inh | SSB-PriA inh | MazEF act
CC(=O)N1CC(C(=O)N2CCN(c3ccccn3)CC2)C1 | / | / | / | / | . | /
NC(=O)C1CCN(CC(=O)Nc2oc3ccccc3c(=O)c2-c2ccccc2)CC1 | / | / | / | / | . | /
Cc1ccc(-c2noc(CN(C(=O)C34CC5CC(CC(C5)C3)C4)C(C)C)n2)cc1 | 22906 | . | . | . | . | .
O=C(c1ccc(-n2cccc2)cc1)N1CCN(Cc2ccccc2)CC1 | . | . | . | . | . | .
N#CCCN/N=C(\Cc1nc2ccccc2[nH]1)c1ccccc1 | 22721 | . | . | . | / | .
COc1ccc2c(c1)C=C(C(=O)NCc1ccc(Cl)cc1)CO2 | 20111 | . | . | . | . | .
CCOC(=O)c1cc2c(n(-c3ccccc3)c1=O)CC(C)(C)CC2=O | 25220 | . | . | . | . | .
CCn1c(CC2CCCN(S(=O)(=O)c3ccc4c(c3)OCCO4)C2)n[nH]c1=O (configuration not stated) | / | / | / | / | . | /
COc1ccc(CNC(=O)NCCSC2CCOCC2)cc1 | / | / | / | / | . | /
CCCn1c(SCC(=O)Nc2nc(-c3ccc(OC)cc3)cs2)nc2c1c(=O)n(C)c(=O)n2C | . | . | . | . | . | 193
Cc1ccc(-c2nnn(Cc3nc4ccccc4s3)n2)cc1 | 21007 | . | . | . | . | .
CC(C)NC(=O)/C(=C\c1cccc([N+](=O)[O-])c1)NC(=O)c1ccccc1 | 22798 | . | . | . | . | .
CC(C)OC(=O)c1nnn(-c2nonc2N)c1CN1CCc2ccccc2C1 | . | . | . | . | . | .
CC(=O)Nc1ccc2c(c1)nc1n2CCOC1 | 24292 | ? | . | . | . | .
c1ccc(-c2cnc(-c3ccccc3)nc2)cc1 | . | ? | . | . | . | .
Cc1ccc2[nH]c(=O)c(C(c3nnnn3CC3CCCO3)N3CCOCC3)cc2c1 (configuration not stated) | ? | . | . | . | . | .
CCOC(=O)C1=C(N)Oc2c(c(=O)oc3ccccc23)C1c1ccccc1F (configuration not stated) | / | / | / | / | . | /
Cc1cc(C)nc(SCc2cc(=O)c(OC(=O)c3cc4ccccc4o3)co2)n1 | / | / | / | / | . | /
Cc1nc2c(C(=O)NCCc3ccccc3)c[nH]n2c(=O)c1Cl | 21299 | . | . | . | . | .
COc1ccc(NC(=O)Cc2csc(Nc3cccc(Cl)c3)n2)c(OC)c1 | / | / | / | / | 16 | /
O=S(=O)(c1ccccc1)c1cnn(-c2ccccc2)c1-c1ccc(Cl)cc1 | 22953 | ? | . | . | . | .
Cc1cc(C)n(-c2nc(SCC(=O)O)c3c4c(sc3n2)COC(C)(C)C4)n1 | . | . | . | . | . | .
O=C(O)c1nc(N2CCCC2)ncc1Cl | 19947 | . | . | . | . | .
Cc1c(-n2c(-c3ccccc3)csc2=NC(=O)c2ccccc2)c(=O)n(-c2ccccc2)n1C | / | / | / | / | 44.0 | /
CCOC(=O)CN1C(=O)C(CC)Oc2ccccc21 (configuration not stated) | 24132 | . | . | . | . | .
SMILES | Bead autofluor | BoNT-A LC inh2 | Anthrax LF inh2 | BoNT-F LC inh | SSB-PriA inh | MazEF act
O=C(NCn1cnccc1=O)c1ccccc1 | 23239 | . | . | . | . | .
COc1ccc(-c2nnc(-c3cccnc3)o2)cc1OC | 24717 | . | . | . | . | .
Cc1ccc(CCNC(=O)c2coc3nc4ccccc4nc23)cc1 | . | . | . | . | . | 90.2
Cc1cc(C)c(C)c(N=Nc2nc3ccccc3n2C)c1C | . | . | . | . | 68 | .
c1ccc(-c2nnc(SCc3nc4ccccc4[nH]3)n2Cc2ccco2)nc1 | . | . | . | . | 88 | .
Cc1ccc2c3c(cccc13)-c1ccccc1C2=O | . | 73.9 | 43.7 | . | . | .
CCN1CCN(C(CNS(=O)(=O)c2ccc(Cl)cc2)c2ccccc2)CC1 (configuration not stated) | . | . | . | . | . | .
CCNC(=S)NN=Cc1sc(N2CCCCC2)nc1-c1cccs1 | / | / | / | / | . | /
COc1ccc(-c2cnc(SCC(=O)Nc3ccccc3)n2-c2ccccc2C)cc1 | / | / | / | / | 44.0 | /
COc1cccc(-n2nnc3c(N4CCN(C(=O)[C@@H]5CCCO5)CC4)ncnc32)c1 | / | / | / | / | . | /
CN(Cc1ccccc1)c1ncnc2c1cnn2-c1ccccc1 | 22100 | . | . | . | . | .
CC(C)N(C(=O)Cn1c(SCC(=O)Nc2nccs2)nc2ccccc21)C(C)C | . | . | . | . | . | .
CCC(CC)C(=O)NCCc1ccc(S(N)(=O)=O)cc1 | 21021 | . | . | . | . | .
c1ccc(CN2CCN(c3ncccn3)CC2)cc1 | . | . | . | ? | . | .
COc1ccc(CC(=O)NCCc2ccc(S(N)(=O)=O)cc2)cc1 | 19944 | ? | . | . | . | .
CCn1c(SCC(=O)Nc2ccc(S(N)(=O)=O)cc2)nnc1-c1ccccc1OC | . | . | . | . | . | .
CC(=O)Nc1ccc(NC(=O)c2ccccc2OC(C)=O)cc1 | / | / | / | / | . | /
O=C(Nc1ccc2c(c1)C(=O)N(CC1CCCO1)C2=O)c1ccc(Cl)c(Cl)c1 (configuration not stated) | 22241 | ? | . | . | . | .
O=C(NN=Cc1cc(O)ccc1Br)c1cccnc1 | / | / | / | / | 46 | /
CCCNc1nc(SC)nc2c1cnn2CCNC(=O)c1c(-c2ccccc2Cl)noc1C | / | / | / | / | 62.5 | /
CSc1ccccc1NC(=O)Cc1csc(SCC(=O)Nc2ccc(F)cc2)n1 | / | / | / | / | . | /
Cn1cnnc1SC1CCCCC1NS(=O)(=O)c1ccccc1 (configuration not stated) | 23278 | . | . | . | . | .
Oc1c(N=Nc2ccc(F)cc2)ccc2ccccc12 | . | . | . | . | 39 | .
COc1ccc(-c2c(S(=O)(=O)c3ccccc3)cnn2-c2ccccc2)cc1 | 21873 | . | . | . | . | .
CC1CC(C)CN(c2oc(Cc3ccccc3)nc2C#N)C1 (configuration not stated) | . | . | . | . | 55 | .
Cc1ccc(S(=O)(=O)NCC(=O)O)cc1 | / | / | / | / | . | /
Cc1ccc(S(=O)(=O)N2CCC(C(=O)NCCCN3CCCCCC3)CC2)cc1 | 24422 | . | . | . | . | .
Cc1nnc(NC(=O)CSc2ncc(-c3ccc(Br)cc3)n2-c2ccccc2C)s1 | / | / | / | / | . | /
COc1ccccc1C1C(C#N)=C(N)Oc2cc(C)n(Cc3ccccn3)c(=O)c21 (configuration not stated) | ? | ? | . | ? | . | .
CCC1(CC)C(=O)NC(=O)NC1=NCCc1c[nH]c2ccccc12 | 21453 | . | . | . | . | .
